Compounds with a hit are over-represented: about 19% of the library has one in this group of screens.
IL1B secr inh: qHTS for Inhibitors of Inflammasome Signaling: IL-1-beta AlphaLISA Primary Screen; THP-1 LPS/ATP IL-1B secretion, AlphaLISA, 16 h; hits give low values; activity change, % at 57.5 µM; actives 4.7% (n = 360,000); AID 743279, 2014; in the data active = activity change below about -50%; inconclusive = mostly about -30% to -49%
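THP-1 cells pretreated 1 hr with compounds (up to 57.5 uM final), then stimulated with LPS (250 ng/mL final) plus ATP (1.25 mM final); secreted IL-1B measured by AlphaLISA after 16 hr, decreased signal indicating inhibition.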
TDP1 cell noCPT: qHTS for Inhibitors of human tyrosyl-DNA phosphodiesterase 1 (TDP1): qHTS in cells in absence of CPT; actives 15% (n = 420,000); DT40 Tdp1-/- hTDP1 cells, no CPT, ATP luminescence, 48 h; Potency, µM (highest dose often 46.2 µM), hits mostly inhibitors; note: nearly all actives have a fitted effect of over 55% in size
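DT40 Tdp1-/-;hTDP1 cells, no CPT (DMSO vehicle only), 400 cells/well; compounds pin-transferred; ≥48 hr, 37 °C; CellTiter-Glo 30 min RT dark, luminescence read.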
HT1080 IDH1KD tx: qHTS for induction of synthetic lethality in tumor cells producing 2HG: qHTS for the HT-1080-IDH1KD cell line; AID 686971, 2013; actives 2% (n = 360,000); Potency, µM (titrated, usually from 46.1 µM), most hits filed as cytotoxic; HT-1080 IDH1 knockdown viability, ATP luminescence, 48 h
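After a 2 h attachment period, IDH1KD HT-1080 cells took pin-transferred compound for 48 h at 37 °C; ATP-based luminescence after 10 min room-temperature reagent incubation reported viability.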
TDP1 cell CPT: qHTS for Inhibitors of human tyrosyl-DNA phosphodiesterase 1 (TDP1): qHTS in cells in presence of CPT; chicken DT40 Tdp1-/-;hTDP1 cells + 20 nM CPT, ATP luminescence, 48 h; Potency, µM (series often up to 46.2 µM), hits mostly inhibitors; actives 12% (n = 420,000); AID 686979, 2013; note: nearly all actives have a fitted effect of over 55% in size
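Cell growth measured by CellTiter-Glo luminescence after a minimum 48 h, 37 C compound exposure with 20 nM CPT in Tdp1-knockout DT40 cells stably expressing hTDP1, seeded 400/well; qHTS titration format.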
HT1080-NT tox: qHTS for induction of synthetic lethality in tumor cells producing 2HG: qHTS for the HT-1080-NT fibrosarcoma cell line | HT-1080-NT fibrosarcoma viability, CellTiter-Glo ATP luminescence, 48 h | Potency, µM (series often up to 46.1 µM), usual class: cytotoxic | actives 1.6% (n = 360,000) | AID 686970, 2013;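 note: NT is the 2HG producing partner of a matched IDH1 knockdown line; nearly all actives have a fitted effect of over 55% in size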
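HT-1080-NT fibrosarcoma cells (2HG-overproducing), 750 cells/well in RPMI with 5% FBS, dosed after 2 h and incubated 48 h at 37C. CellTiter-Glo luminescence normalized to DMSO and no-cell wells; concentration-response curves fitted and classed.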
ELG1 repair inh: qHTS screen for small molecules that inhibit ELG1-dependent DNA repair in human embryonic kidney (HEK293T) cells expressing luciferase-tagged ELG1; HEK293T ELG1-luciferase reporter, luminescence, 16 h; DNA damage induced by 5-fluorouridine; Potency, µM (titrated, usually from 46.1 µM), most hits filed as inhibitors; actives 2.3% (n = 330,000); AID 504467, 2011; note: nearly all actives have a fitted effect of over 55% in size
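HEK293T cells expressing luciferase-tagged ELG1 (2,000/well) received 5-Fluorouridine plus compound or DMSO for 16 hr at 37 °C. Luciferase was read by ONE-Glo luminescence after 30 min at room temperature.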
A number is an active result; – = inactive; ? = inconclusive; · = no result given; [ ] = dose if it differs, or a comment. Unless noted, calls come from the whole dose curve; as a rule, active = well fitted curve in the direction sought with a large enough effect; inconclusive = small, poorly fitted or top-dose-only effect, or another doubt; inactive = no such curve, though single readings can be large; an effect the other way counts as inactive or inconclusive.

SMILES	IL1B secr inh	TDP1 cell noCPT	HT1080 IDH1KD tx	TDP1 cell CPT	HT1080-NT tox	ELG1 repair inh
COc1cc(C)ccc1S(=O)(=O)NC(=O)C1(C)CCN1C(=O)c1ccc(C2CCCCC2)cc1 (configuration not stated)	–	–	–	–	–	·
CSCCC(=O)Nc1cc(S(=O)(=O)N2CCOCC2)ccc1N1CCN(C)CC1	-72	–	–	–	–	–
CCCCCCn1nc(C(=O)OCC(=O)c2c(N)n(C)c(=O)n(C)c2=O)c2ccccc2c1=O	?	18µM	–	21µM	–	?
COCc1nc2ccccc2n1Cc1c(F)cccc1Cl	–	13µM	–	18.4µM	–	–
Cc1ccccc1CN1C(=O)c2ccccc2S(=O)c2ccc(C(=O)N3CCOCC3)cc21 (configuration not stated)	·	–	·	–	·	·
CCOC(=O)c1ccc(N2C(=O)CC(Sc3nc(C)cc(C)n3)C2=O)cc1 (configuration not stated)	–	?	–	–	–	–
Cc1ccc(NC(=O)C2CCCN(c3ncccn3)C2)cc1C (configuration not stated)	–	–	–	–	–	?
CCc1ccc(OCC(=O)NC(NC(=S)Nc2ccccc2OC)C(Cl)(Cl)Cl)cc1 (configuration not stated)	–	?	–	?	–	?
COc1ccc2cc(CN(CC3CCCO3)C(=S)NCc3ccco3)c(=O)[nH]c2c1 (configuration not stated)	–	?	–	–	–	?
Cc1ccc(N2C(=O)N(CC(=O)N3c4ccccc4CC3C)C(=O)C2C)cc1 (configuration not stated)	–	–	–	–	–	–
Cc1ccc(C)c(CN2C(=O)c3ccccc3S(=O)(=O)c3ccc(C(=O)N4CCOCC4)cc32)c1	·	–	·	–	·	·
CCCCc1c(-c2cccc(F)c2)ncn1CCc1ccccc1OC	-74	21µM	?	21µM	?	·
c1ccc(-c2nc(-c3ccccn3)no2)cc1	–	?	10µM	16µM	13µM	?
COc1ccc(/C=C/C(=O)c2cc(F)ccc2OC(=O)c2ccc(OC)c(OC)c2)cc1OC	–	–	?	?	?	15µM
COc1ccccc1Cc1nc2ccccc2nc1SCC(=O)NCc1ccc(F)cc1	·	–	·	–	·	·
COc1cc(Cl)cc(/C=N\NC(=O)c2ccc3c(c2)OCO3)c1O	–	–	9.2µM	?	9.2µM	·
O=C(COC(=O)c1ccc(Cl)c(S(=O)(=O)NCc2ccccc2)c1)NCC1CCCO1 (configuration not stated)	–	–	–	–	–	–
CCCCCC(=O)Nc1cc(S(=O)(=O)N2CCOCC2)ccc1N1CCN(C)CC1	–	–	–	–	–	–
Cc1cccc(C)c1NC(=O)C1(C)CSCC(=O)N1CCCN1CCOCC1 (configuration not stated)	–	–	–	–	–	·
O=[S@]1Oc2ccccc2-c2ccccc21	?	13µM	–	?	–	·
COc1ccc(OCCNC(=O)C2(C)CCN2Cc2ccc3ccccc3c2)cc1 (configuration not stated)	–	16µM	?	29µM	?	·
COc1cccc(-c2c(C(=O)N/N=C/c3sccc3C)nnn2-c2nonc2N)c1	-54	–	–	–	–	?
CCOc1ccc(/C=N/OC(C)C(=O)NCc2ccc3c(c2)OCO3)cc1 (configuration not stated)	–	?	–	?	–	–
CC(/C=C/c1cccc([N+](=O)[O-])c1)=N\NC(=O)c1ccncc1	–	23µM	–	?	–	–

High-throughput results: PubChem, National Center for Advancing Translational Sciences (NCATS)
